# In the supplement of paper PMC4466140:
# Tests used:
# Test in all cases: SPOT peptide array binding signal intensity (averaged, normalized) (arbitrary units (background-subtracted, floor 0; scale differs between SH3 domains)); higher = stronger binding of the SH3 domain to the peptide
# AgAbp1 = target: AgAbp1
# Procedure: (§1)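 GST-tagged SH3 domains from S. cerevisiae (Sc), A. gossypii (Ag), C. albicans (Ca) and S. pombe (Sp) were incubated at 10 ug/ml overnight at 4 C on cellulose SPOT membranes carrying 292 synthetic 15-mer peptides mined from the S. cerevisiae proteome (cysteines replaced by serines). Binding was detected with anti-GST antibody, HRP secondary and chemiluminescence, quantified with Genespotter, and reported as normalized spot intensities averaged over biological replicates.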
# AgBbc1 = target: AgBbc1
# Procedure: as §1
# AgBem1-D1 = target: AgBem1-D1
# Procedure: as §1
# AgBzz1-D1 = target: AgBzz1-D1
# Procedure: as §1
# AgBzz1-D2 = target: AgBzz1-D2
# Procedure: as §1
# AgCyk3 = target: AgCyk3
# Procedure: as §1
# AgFus1 = target: AgFus1
# Procedure: as §1
# AgHof1 = target: AgHof1
# Procedure: as §1
# AgHse1 = target: AgHse1
# Procedure: as §1
# AgLsb1 = target: AgLsb1
# Procedure: as §1
# AgLsb4 = target: AgLsb4
# Procedure: as §1
# AgMyo5 = target: AgMyo5
# Procedure: as §1
# AgNbp2 = target: AgNbp2
# Procedure: as §1
# AgRvs167 = target: AgRvs167
# Procedure: as §1
# AgSho1 = target: AgSho1
# Procedure: as §1
# AgSla1-D1-D2 = target: AgSla1-D1-D2
# Procedure: as §1
# AgSla1-D3 = target: AgSla1-D3
# Procedure: as §1
# CaAbp1-D1 = target: CaAbp1-D1
# Procedure: as §1
# CaAbp1-D2 = target: CaAbp1-D2
# Procedure: as §1
# CaBbc1 = target: CaBbc1
# Procedure: as §1
# CaBem1-D1 = target: CaBem1-D1
# Procedure: as §1
# CaBzz1-D1 = target: CaBzz1-D1
# Procedure: as §1
# CaBzz1-D2 = target: CaBzz1-D2
# Procedure: as §1
# CaCyk3 = target: CaCyk3
# Procedure: as §1
# CaFus1 = target: CaFus1
# Procedure: as §1
# CaHof1 = target: CaHof1
# Procedure: as §1
# CaHse1 = target: CaHse1
# Procedure: as §1
# CaLsb1 = target: CaLsb1
# Procedure: as §1
# CaLsb4 = target: CaLsb4
# Procedure: as §1
# CaMyo5 = target: CaMyo5
# Procedure: as §1
# CaNbp2 = target: CaNbp2
# Procedure: as §1
# CaRvs167 = target: CaRvs167
# Procedure: as §1
# CaRvs167-3 = target: CaRvs167-3
# Procedure: as §1
# CaSho1 = target: CaSho1
# Procedure: as §1
# CaSla1-D1-D2 = target: CaSla1-D1-D2
# Procedure: as §1
# CaSla1-D3 = target: CaSla1-D3
# Procedure: as §1
# ScAbp1 = target: ScAbp1
# Procedure: as §1
# ScBbc1 = target: ScBbc1
# Procedure: as §1
# ScBem1-D1 = target: ScBem1-D1
# Procedure: as §1
# ScBzz1-D1 = target: ScBzz1-D1
# Procedure: as §1
# ScBzz1-D2 = target: ScBzz1-D2
# Procedure: as §1
# ScCyk3 = target: ScCyk3
# Procedure: as §1
# ScFus1 = target: ScFus1
# Procedure: as §1
# ScHof1 = target: ScHof1
# Procedure: as §1
# ScHse1 = target: ScHse1
# Procedure: as §1
# ScLsb1 = target: ScLsb1
# Procedure: as §1
# ScLsb2 = target: ScLsb2
# Procedure: as §1
# ScLsb3 = target: ScLsb3
# Procedure: as §1
# ScLsb4 = target: ScLsb4
# Procedure: as §1
# ScMyo3 = target: ScMyo3
# Procedure: as §1
# ScMyo5 = target: ScMyo5
# Procedure: as §1
# ScNbp2 = target: ScNbp2
# Procedure: as §1
# ScPex13 = target: ScPex13
# Procedure: as §1
# ScRvs167 = target: ScRvs167
# Procedure: as §1
# ScSho1 = target: ScSho1
# Procedure: as §1
# ScSla1-D1-D2 = target: ScSla1-D1-D2
# Procedure: as §1
# ScSla1-D3 = target: ScSla1-D3
# Procedure: as §1
# SpAbp1-D1 = target: SpAbp1-D1
# Procedure: as §1
# SpBbc1 = target: SpBbc1
# Procedure: as §1
# SpBzz1-D1 = target: SpBzz1-D1
# Procedure: as §1
# SpBzz1-D2 = target: SpBzz1-D2
# Procedure: as §1
# SpCyk3 = target: SpCyk3
# Procedure: as §1
# SpHof1 = target: SpHof1
# Procedure: as §1
# SpHof1-2 = target: SpHof1-2
# Procedure: as §1
# SpHof1-3 = target: SpHof1-3
# Procedure: as §1
# SpHse1 = target: SpHse1
# Procedure: as §1
# SpLsb1 = target: SpLsb1
# Procedure: as §1
# SpLsb4 = target: SpLsb4
# Procedure: as §1
# SpMyo1 = target: SpMyo1
# Procedure: as §1
# SpNbp2 = target: SpNbp2
# Procedure: as §1
# SpPex13 = target: SpPex13
# Procedure: as §1
# SpRvs167 = target: SpRvs167
# Procedure: as §1
# SpSla1-D1-D2 = target: SpSla1-D1-D2
# Procedure: as §1
# SpSla1-D3 = target: SpSla1-D3
# Procedure: as §1
binder,measurement,setting,value
RRRDFGAPANKRPRR,SPOT peptide array binding signal intensity,AgAbp1,45
same,SPOT peptide array binding signal intensity,AgBbc1,223
same,SPOT peptide array binding signal intensity,AgBem1-D1,179
same,SPOT peptide array binding signal intensity,AgBzz1-D1,60
same,SPOT peptide array binding signal intensity,AgBzz1-D2,18
same,SPOT peptide array binding signal intensity,AgCyk3,5
same,SPOT peptide array binding signal intensity,AgFus1,374
same,SPOT peptide array binding signal intensity,AgHof1,57.5
same,SPOT peptide array binding signal intensity,AgHse1,156
same,SPOT peptide array binding signal intensity,AgLsb1,0.75
same,SPOT peptide array binding signal intensity,AgLsb4,56.5
same,SPOT peptide array binding signal intensity,AgMyo5,0.5
same,SPOT peptide array binding signal intensity,AgNbp2,39
same,SPOT peptide array binding signal intensity,AgRvs167,6
same,SPOT peptide array binding signal intensity,AgSho1,10
same,SPOT peptide array binding signal intensity,AgSla1-D1-D2,27.5
same,SPOT peptide array binding signal intensity,AgSla1-D3,4.75
same,SPOT peptide array binding signal intensity,CaAbp1-D1,106
same,SPOT peptide array binding signal intensity,CaAbp1-D2,126
same,SPOT peptide array binding signal intensity,CaBbc1,546
same,SPOT peptide array binding signal intensity,CaBem1-D1,52.5
same,SPOT peptide array binding signal intensity,CaBzz1-D1,116
same,SPOT peptide array binding signal intensity,CaBzz1-D2,124
same,SPOT peptide array binding signal intensity,CaCyk3,17
same,SPOT peptide array binding signal intensity,CaFus1,241
same,SPOT peptide array binding signal intensity,CaHof1,0.5
same,SPOT peptide array binding signal intensity,CaHse1,2.25
same,SPOT peptide array binding signal intensity,CaLsb1,≤ 0
same,SPOT peptide array binding signal intensity,CaLsb4,67.5
same,SPOT peptide array binding signal intensity,CaMyo5,2.25
same,SPOT peptide array binding signal intensity,CaNbp2,138
same,SPOT peptide array binding signal intensity,CaRvs167,16
same,SPOT peptide array binding signal intensity,CaRvs167-3,4.5
same,SPOT peptide array binding signal intensity,CaSho1,116
same,SPOT peptide array binding signal intensity,CaSla1-D1-D2,66
same,SPOT peptide array binding signal intensity,CaSla1-D3,4.75
same,SPOT peptide array binding signal intensity,ScAbp1,79
same,SPOT peptide array binding signal intensity,ScBbc1,65
same,SPOT peptide array binding signal intensity,ScBem1-D1,94
same,SPOT peptide array binding signal intensity,ScBzz1-D1,32
same,SPOT peptide array binding signal intensity,ScBzz1-D2,29
same,SPOT peptide array binding signal intensity,ScCyk3,100
same,SPOT peptide array binding signal intensity,ScFus1,163
same,SPOT peptide array binding signal intensity,ScHof1,2
same,SPOT peptide array binding signal intensity,ScHse1,584
same,SPOT peptide array binding signal intensity,ScLsb1,4.5
same,SPOT peptide array binding signal intensity,ScLsb2,1.5
same,SPOT peptide array binding signal intensity,ScLsb3,810
same,SPOT peptide array binding signal intensity,ScLsb4,15.5
same,SPOT peptide array binding signal intensity,ScMyo3,9
same,SPOT peptide array binding signal intensity,ScMyo5,11
same,SPOT peptide array binding signal intensity,ScNbp2,76.5
same,SPOT peptide array binding signal intensity,ScPex13,8.25
same,SPOT peptide array binding signal intensity,ScRvs167,31.8
same,SPOT peptide array binding signal intensity,ScSho1,688
same,SPOT peptide array binding signal intensity,ScSla1-D1-D2,611
same,SPOT peptide array binding signal intensity,ScSla1-D3,25
same,SPOT peptide array binding signal intensity,SpAbp1-D1,30.5
same,SPOT peptide array binding signal intensity,SpBbc1,18
same,SPOT peptide array binding signal intensity,SpBzz1-D1,225
same,SPOT peptide array binding signal intensity,SpBzz1-D2,≤ 0
same,SPOT peptide array binding signal intensity,SpCyk3,4
same,SPOT peptide array binding signal intensity,SpHof1,367
same,SPOT peptide array binding signal intensity,SpHof1-2,21.5
same,SPOT peptide array binding signal intensity,SpHof1-3,342
same,SPOT peptide array binding signal intensity,SpHse1,108
same,SPOT peptide array binding signal intensity,SpLsb1,1.5
same,SPOT peptide array binding signal intensity,SpLsb4,406
same,SPOT peptide array binding signal intensity,SpMyo1,19
same,SPOT peptide array binding signal intensity,SpNbp2,42
same,SPOT peptide array binding signal intensity,SpPex13,15
same,SPOT peptide array binding signal intensity,SpRvs167,12.2
same,SPOT peptide array binding signal intensity,SpSla1-D1-D2,≤ 0
same,SPOT peptide array binding signal intensity,SpSla1-D3,8
